Compound activity (PubChem BioAssay)
In the library only some 22% were active in any assay of this set; here they are far more common.
Pf growth 96h: P. falciparum growth inhibition at 96 hours; P. falciparum luciferase reporter growth, 96 h; Potency, µM (highest dose often 28.7 µM), for inactives: top-dose activity change, negative = inhibition, most hits filed as inhibitors; 320,000 compounds, 6.9% hits; AID 504834; note: potency is the fitted concentration of half-maximal effect; % is set by controls: 0 for no effect and ±100 for the full control effect
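Cell-based qHTS: luciferase-tagged P. falciparum in erythrocytes (2% hematocrit, 0.05% parasitemia final) incubated with compounds for 96 hours, 37 C, 5% CO2; luciferase detection reagent then added and luminescence measured.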
LmPK inhibitor: blocks Leishmania mexicana pyruvate kinase activity; 290,000 compounds, 0.37% hits; purified LmPK, Kinase-Glo ATP luminescence, 1 h; Potency, µM (titrated, usually from 57.5 µM), for the others: at the highest dose activity change, negative = inhibition, hits mostly inhibitors; AID 1721; note: potency is the fitted concentration of half-maximal effect; % is set by controls: 0 for no effect and ±100 for the full control effect
Target sequence (Q27686 whole entry, looked up): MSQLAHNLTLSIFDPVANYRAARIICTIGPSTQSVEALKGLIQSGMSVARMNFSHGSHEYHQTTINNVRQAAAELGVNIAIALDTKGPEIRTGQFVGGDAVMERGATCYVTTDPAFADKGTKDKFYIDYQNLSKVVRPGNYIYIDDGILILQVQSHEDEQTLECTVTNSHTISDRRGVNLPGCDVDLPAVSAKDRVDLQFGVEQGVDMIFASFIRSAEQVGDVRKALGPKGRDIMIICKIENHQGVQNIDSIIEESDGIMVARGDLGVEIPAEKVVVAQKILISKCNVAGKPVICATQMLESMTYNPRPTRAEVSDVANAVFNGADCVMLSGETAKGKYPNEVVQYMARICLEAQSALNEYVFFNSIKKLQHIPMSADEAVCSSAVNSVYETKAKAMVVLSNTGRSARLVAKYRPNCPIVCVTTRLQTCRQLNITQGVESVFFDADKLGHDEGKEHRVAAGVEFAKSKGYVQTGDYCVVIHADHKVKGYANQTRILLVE
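Purified LmPK (0.1 nM) converted ADP (0.1 mM) to ATP with PEP (0.5 mM) in imidazole buffer pH 7.2 with KCl and MgCl2, 1 h at room temperature. ATP was read by Kinase-Glo luminescence; data normalized to uninhibited and no-enzyme controls.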
Shiga toxin inh: blocks Shiga toxin action in Vero cells; Vero cells, Shiga toxin protein synthesis inhibition reporter; inhibition, % at 38.7 µM; 290,000 compounds, 9.2% hits; in the data active = inhibition mostly above about 28%, no sharp cut-off; inactive = mostly below about 43%; note: 0% is about no effect
Cycloheximide cs: counter-screen for Shiga toxin inhibitors: cycloheximide protein synthesis inhibition | max response, % | cell reporter, cycloheximide protein synthesis inhibition counterscreen | 300,000 compounds, 12% hits | AID 2314; in the data active = max response mostly above about 13%, no sharp cut-off; inactive = mostly below about 14%; note: read at 38.3 µM for the half of the compounds with a filed dose; 0% is about no effect
Pf growth 48h: inhibits P. falciparum growth in the first generation, 48 h; P. falciparum luciferase growth in erythrocytes, 48 h; Potency, µM (highest dose often 28.7 µM), for inactives: top-dose activity change, negative = inhibition, most hits filed as inhibitors; 310,000 compounds, 5.9% hits; note: potency is the fitted concentration of half-maximal effect; % is set by controls: 0 for no effect and ±100 for the full control effect
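Firefly luciferase activity from engineered P. falciparum reports growth; inhibitors lower the luminescent signal. Cultures contained 2% hematocrit erythrocytes at 0.1% final parasitemia.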
Numbers without * were called inactive; ? = inconclusive; nt = no result shown; [ ] = dose if it differs, or a comment. Unless noted, calls come from the whole dose curve; as a rule, active = well fitted inhibition curve with a large enough effect; inconclusive = small, poorly fitted or top-dose-only effect, or another doubt; inactive = no such curve, though single readings can be large or run the other way.

SMILES	Pf growth 96h	LmPK inhibitor	Shiga toxin inh	Cycloheximide cs	Pf growth 48h
COc1ccccc1Cn1c(-c2ccccc2OC)nc2ccccc21	nt	0.3%	-17.8	-0.1	nt
CCc1nnc(NC(=O)c2nc3nc(C)cc(C)n3n2)s1	nt	6.9%	3.3	3.3	43.8%
CCC1CO/C(=C(\C(Cl)=C(Cl)Cl)[N+](=O)[O-])N1 (configuration not stated)	-24.0%	3.4%	46.5	9.6	2.8%
O=CN1CCN(C(C(=O)NC2CCCCC2)c2cc3c(cc2[N+](=O)[O-])OCO3)CC1 (configuration not stated)	35.5%[1.15 µM]	2.9%	-7.4	13.5	-3.6%
CC(C)NS(=O)(=O)c1ccc(CCC(=O)Nc2cc(Cl)ccc2Oc2ccccc2)cc1	?	2.2%	-7.2	-2.6	nt
CCOC(=O)C1(Cc2ccccc2)CCCN(C(=O)C=C(C)C)C1 (configuration not stated)	74.4%	1.0%	86.0*	24.2*	?
O=C(NCc1ccccc1)c1ccc(S(=O)(=O)NCc2ccco2)cc1	-11.9%	-1.3%	53.2*	37.8*	10.7%
CC(/C=N/N1CCN(c2ccccn2)CC1)=C\c1ccccc1	193.1%	-2.9%	46.7*	22.8*	105.4%
CCOC(=O)c1cn[nH]c1NC(=S)Nc1ccc(Cl)cc1	-38.8%	3.9%	57.9*	57.7*	213.9%
O=C(NC(=S)N1CCN(Cc2ccc3c(c2)OCO3)CC1)c1ccc(Cl)cc1	-99.2%	-6.7%	10.5	14.9*	-24.3%
CCCCNC(=O)C1C2C=CC(C2)C1C(=O)O (configuration not stated)	-1.3%	3.0%	-9.2	-4.9	26.6%
CCC(C)NC(=O)[C@H](CSCc1ccccc1)N1Cc2ccccc2C1=O (some centres not stated)	10.4µM*	2.9%	-13.9	-2.7	-6.9%
O=C(COC(=O)c1ccc(S(=O)(=O)NCc2ccco2)cc1)Nc1ncc(Cl)cc1Cl	8.0%	3.5%	7.9	-3.8	2.8%
Cc1ccc(O)c(-c2cc(C(=O)NCc3ccc4c(c3)OCO4)[nH]n2)c1	0.1%	3.6%	6.0	-0.2	-1.8%
COC(=O)c1cccc(NC(=O)CN2CCc3ccccc3C2)c1	-8.8%	6.0%	1.8	-1.2	0.0%
O=C(CSc1ccccc1)NC1=NCCS1	62.5%	1.4%	44.5	22.2*	123.7%
Cc1ccc2oc(C(=O)N3CCN(c4cccc(C)n4)CC3)c(C)c2c1	?	6.6%	nt	27.0*	22.1%
CSc1nc2ccc(NC(=O)C3=NN(c4ccccc4)C(=O)CC3)cc2s1	-1.6%	-3.6%	17.2	6.3	-11.2%
O=C1N=C(N2CCN(c3ccccc3)CC2)S/C1=C/c1cccs1	13.1µM*	1.8%	-2.8	1.0	-17.1%
CCCCCC(=O)Nc1ccc(N2CCOCC2)c(S(=O)(=O)Nc2ccc(OC)cc2)c1	?	nt	nt	nt	14.7µM*
CC1(C)CC1C(=O)Nc1ccc([N+](=O)[O-])cc1Br (configuration not stated)	17.2%	3.7%	-8.1	7.7	18.7%
Cc1nc(Nc2ccc3c(c2)OCO3)c2oc3ccccc3c2n1	6.4%	1.6%	45.6*	38.5*	?
CC(C)Oc1ccc(S(=O)(=O)N2CCOCC2)cc1NC(=O)C1=NN(c2ccccc2)C(=O)CC1	1.65µM*	nt	nt	nt	3.7µM*
Cc1ccc(C)c(CSc2ncccc2C(=O)O)c1	7.38µM*	0.3%	-3.8	-5.4	9.9%
CC(C)[C@H](NC(=O)c1ccccc1)C(=O)OCC(=O)c1ccccc1F	-11.8%	-2.2%	20.2	15.8*	315.2%
SMILES	Pf growth 96h	LmPK inhibitor	Shiga toxin inh	Cycloheximide cs	Pf growth 48h
CCOc1ccccc1NC(=O)NC1CCN(CC(=O)Nc2ccc3c(c2)OCCO3)CC1	?	-7.0%	-3.2	-3.2	-26.4%
CN(C)CCc1c[nH]c2ccc(CS(=O)(=O)N3CCCC3)cc12	4.3%	nt	nt	nt	7.3%
N#Cc1c(-c2ccccc2)cc2nc3ccccc3n2c1N	?	-2.3%	0.5	23.7*	-14.0%
O=C1CC(NCCC2=CCCCC2)C(=O)N1c1cccc(Cl)c1Cl (configuration not stated)	54.2%	3.8%	-1.7	-4.8	?
O=C1CC(N2CCN(c3nc4ccccc4s3)CC2)C(=O)N1c1ccc(F)cc1 (configuration not stated)	?	3.4%	-6.1	-5.6	6.7%
CC(C)(C)c1ccc(NC(=O)CSc2n[nH]c(=O)n2-c2cccnc2)cc1	2.2%	-0.8%	-6.0	-1.5	-4.2%
c1ccc(CN2CCCC3(CCCN(Cc4nc(COc5ccccc5)no4)C3)C2)cc1 (configuration not stated)	40.3%	6.0%	15.4	9.0	11.7µM*
COc1ccc(/C=C/c2nc3cc(-c4ccccc4)ccc3o2)cc1O	?	7.0%	99.8*	97.1*	?
CCN1CC(CN(C)Cc2cn(-c3ccc(C)cc3)nc2-c2cccc(C)c2)CC1=O (configuration not stated)	?	1.2%	-7.5	-1.2	10.4µM*
CC1CC(C)CN(c2ccc([N+](=O)[O-])cc2-c2nn[nH]n2)C1 (configuration not stated)	?	0.8%	-11.1	6.7	-4.2%
C/C(=N/NC(=O)c1cccc(N2CCCC2=O)c1)c1ccc(Br)cc1	36.0%	-10.3%	8.4	-2.0	?
CCN(CC)c1ccc(Nc2nc(N3CCOCC3)c3ccccc3n2)cc1	nt	4.6%	-18.2	-3.8	0.0%
NC(=O)[C@H]1CC2(CC(c3cccc(NC(=O)COc4ccc(Cl)cc4)c3)=NO2)CN1C(=O)CC(c1ccccc1)c1ccccc1 (some centres not stated)	?	-2.0%	3.0	0.9	?
O=C(Nc1ccc(Cl)cc1[N+](=O)[O-])c1ccc2c(c1)OCCO2	?	-1.0%	66.8*	39.9*	135.6%
Cc1ccc(-n2ccc(=O)c(C(=O)Nc3ccc(S(=O)(=O)Nc4onc(C)c4C)cc3)n2)cc1	-18.6%	-3.0%	-5.5	-0.3	-14.1%
CN1CCN(c2ccc(S(=O)(=O)N3CCCCC3)cc2NC(=O)/C=C/c2ccc(OC(F)F)cc2)CC1	7.38µM*	nt	nt	nt	9.28µM*
Cc1ccc(CNc2ncc(-c3ccccc3)n2C)o1	2.4%	-2.2%	20.4	25.5*	21.1%
CCOC(=O)N1CCN(C(=O)CN(Cc2ccc(Cl)cc2)S(=O)(=O)c2ccc(C)cc2)CC1	1.85µM*	2.5%	-16.6	27.4	nt
CC1CCc2c(sc3nc(SCC(=O)NCc4ccco4)nc(N)c23)C1 (configuration not stated)	2.5%[5.75 µM]	0.1%	42.1	16.6*	27.9%
COc1ccc(C2C(C(C)=O)=C(C)Nc3ncnn32)cc1[N+](=O)[O-] (configuration not stated)	4.15µM*	-1.4%	3.6	-1.1	-21.1%[0.00184 µM]
Cc1cc(C)cc(NC(=O)Cc2ccc(-n3cccc3)cc2)c1	4.0%	-2.3%	6.0	-4.1	5.6%
CCC(C)NC(=O)CCn1ccc2cc(S(=O)(=O)N3CCCC3)ccc21 (configuration not stated)	-24.3%	4.4%	-4.5	-3.4	?
